# Experimental data published in PubChem BioAssay.
# How the values were obtained:
# [1] = test system: Human papillomavirus type 1a protein E7 (residues 44-93); experiment: small molecules binding HPV E7 44-93 – biochemical, small-molecule microarray, residues 44-93, 635 nm fluorescence, primary screen (AID 1108); conditions: fluorescence 635 nm, higher = more signal;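 note: E7 fragment applied at 1 µg/mL in TBST for 1 h at 4 C; score combines spot fluorescence with its signal to noise ratio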
# [2] = hepatitis C replication reporter changes, two-sided – Huh7 cells, luciferase reporter, HCV replication inhibitor project, primary screen (AID 1109); conditions: Huh7 HCV replicon luciferase reporter, 48 h; higher = more signal;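 note: huh7 hepatoma cells harbouring a luciferase neomycin HCV replicon reporter; luciferase luminescence as measure of HCV replicon replication; test concentration not given here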
# [3] = molecular target: Left-right determination factor 2 (Homo sapiens) (UniProt O00292); experiment: small molecules binding LEFTY2 protein – biochemical, small-molecule microarray, 635 nm fluorescence scan, primary screen (AID 1110); conditions: higher = more signal
# Sequence of Left-right determination factor 2 (Homo sapiens) (O00292 whole entry, looked up): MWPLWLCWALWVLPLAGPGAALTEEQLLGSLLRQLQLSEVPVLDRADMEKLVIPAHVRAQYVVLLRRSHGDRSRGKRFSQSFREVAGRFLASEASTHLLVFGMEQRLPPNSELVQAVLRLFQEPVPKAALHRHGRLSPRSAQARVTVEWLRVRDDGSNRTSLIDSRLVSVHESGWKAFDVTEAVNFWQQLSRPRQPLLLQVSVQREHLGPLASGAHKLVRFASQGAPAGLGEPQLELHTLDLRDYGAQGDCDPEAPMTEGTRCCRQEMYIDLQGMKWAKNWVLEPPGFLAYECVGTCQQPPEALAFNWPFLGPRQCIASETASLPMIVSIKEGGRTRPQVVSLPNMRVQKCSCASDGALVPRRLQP
# [4] = molecular target: Calmodulin-1 (Homo sapiens) (UniProt P0DP23); experiment: small molecules binding calmodulin-1 with EGTA – biochemical, small-molecule microarray, Cy5-labelled CALM1, profiling panel (AID 1111); conditions: Cy5-CALM1 binding fluorescence, higher = more signal;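 note: labelled calmodulin applied in Tris saline Tween buffer holding calcium plus EGTA and DTT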
# [5] = molecular target: Calmodulin-1 (Homo sapiens) (UniProt P0DP23); experiment: small molecules binding Ca-loaded calmodulin-1 – biochemical, small-molecule microarray, Cy5-labelled CALM1, plus calcium, artefact control for SMM control-protein annotation, profiling panel (AID 1112); conditions: Cy5-CALM1 binding fluorescence, higher = more signal;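 note: score merges spot fluorescence with signal to noise from triplicate slides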
# [6] = probe aWnt5a binding to arrayed compounds – biochemical, biotinylated probe, 635/667 nm fluorescence, primary screen (AID 1113); conditions: small-molecule microarray, higher = more signal;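 note: score merges 667 nm fluorescence intensity with signal-to-noise per printed feature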
# [7] = probe aShh binding to arrayed compounds – biochemical, biotinylated probe, 635/667 nm fluorescence, primary screen (AID 1114); conditions: small-molecule microarray, higher = more signal;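 note: probe is biotin-labelled aShh protein from a stem cell growth factor screen; measures binding of labelled protein to compounds printed on the slide; score merges feature fluorescence at 667 nm with signal-to-noise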
# [8] = probe aNog binding to arrayed compounds – biochemical, biotinylated probe, 635/667 nm fluorescence, primary screen (AID 1115); conditions: small-molecule microarray, higher = more signal;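 note: probe is biotinylated aNog protein used at 0.15 µg/mL for 1 h at 4 C; z-score combines 667 nm fluorescence of each spot with its signal to noise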
# [9] = molecular target: Torsin-1A-interacting protein 1 (Homo sapiens) (UniProt Q5JTV8); experiment: compound microarray binding of lysate hLAP1 – cell lysate, small-molecule microarray, COS7 lysate, 635/667 nm fluorescence, primary screen (AID 1116); conditions: 635 nm fluorescence, higher = more signal
# Sequence of Torsin-1A-interacting protein 1 (Homo sapiens) (Q5JTV8 whole entry, looked up): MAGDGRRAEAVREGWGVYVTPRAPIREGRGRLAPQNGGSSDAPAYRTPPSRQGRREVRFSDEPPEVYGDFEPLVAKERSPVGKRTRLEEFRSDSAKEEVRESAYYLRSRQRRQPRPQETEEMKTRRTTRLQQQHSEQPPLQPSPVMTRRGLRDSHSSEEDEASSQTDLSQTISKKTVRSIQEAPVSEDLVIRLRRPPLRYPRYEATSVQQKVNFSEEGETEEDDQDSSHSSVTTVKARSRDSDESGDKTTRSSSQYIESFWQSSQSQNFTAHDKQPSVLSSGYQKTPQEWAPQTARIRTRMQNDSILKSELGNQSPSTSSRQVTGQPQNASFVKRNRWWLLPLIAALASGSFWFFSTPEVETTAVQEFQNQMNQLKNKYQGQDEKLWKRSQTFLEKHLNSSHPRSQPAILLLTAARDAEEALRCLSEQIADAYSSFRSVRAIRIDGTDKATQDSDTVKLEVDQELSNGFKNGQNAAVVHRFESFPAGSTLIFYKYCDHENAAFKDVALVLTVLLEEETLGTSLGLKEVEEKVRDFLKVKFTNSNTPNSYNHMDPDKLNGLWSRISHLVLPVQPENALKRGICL
# [10] = molecular target: Alpha-bungarotoxin (Bungarus multicinctus) (UniProt P60615); experiment: compounds binding labelled alpha-BTX control protein – biochemical, small-molecule microarray, Alexa647 label, 635/667 nm fluorescence, artefact control for SMM control protein annotation, profiling panel (AID 1117); conditions: alpha-BTX-A647 binding fluorescence, higher = more signal
# Sequence of Alpha-bungarotoxin (Bungarus multicinctus) (P60615 whole entry, looked up): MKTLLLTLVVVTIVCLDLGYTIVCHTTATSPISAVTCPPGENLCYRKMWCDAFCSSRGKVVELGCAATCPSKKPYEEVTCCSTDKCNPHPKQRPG
SMILES,composite z-score [1],z-score [2],composite z-score [3],composite z-score [4],composite z-score [5],composite z-score [6],composite z-score [7],composite z-score [8],composite z-score [9],composite z-score [10]
CC(=O)N1CC(C(O)C2C=CC3C(=O)NC(=O)C3N2Nc2ccc(Cl)cc2Cl)c2ccccc21 (stereo not given),0.759,-0.819,-0.138,1.18,0.789,0.0437,0.806,1.5,0.033,0.869
COc1cc(NN2C(C(O)c3cc(OC)c(OC)c(OC)c3)C=CC3C(=O)N(c4ccccc4)C(=O)C32)cc(OC)c1OC (stereo not given),1.41,-1.54,0.307,2.02,0.986,0.145,-0.0193,0.756,1.56,2.35
CO[C@H]1O[C@H](CO)[C@@H](OC(=O)c2ccc(Br)cc2)[C@@H]2OC(=O)[C@H](Cc3ccccc3)C/C=C/C[C@@H](Cc3ccccc3)C(=O)O[C@@H]12,0.79,-3.01,0.109,0.575,-0.662,-0.275,-0.23,-0.542,0.706,0.142
C=C(COC)/C(=C/C[C@@H](OC(=O)c1ccncc1)c1ccccc1OCCO)c1cc(C(=O)OC)ccc1OC,-0.553,-2.5,-0.934,-0.188,-0.66,-0.107,-0.0849,0.0471,0.332,-0.626
COC(=O)C(CC#Cc1ccc2c(c1)[C@]1(C(=O)N2)[C@H](c2ccc(O)cc2)N2[C@H](c3ccccc3)[C@H](c3ccccc3)OC(=O)[C@H]2[C@@H]1C(=O)N1CCCCCCC1)C(=O)OC,1.36,-1.69,0.65,2.75,1.64,0.593,1.03,2.58,3.87,2.18
Nc1cc(Br)ccc1C(=O)O,-0.0633,-0.518,0.285,0.955,0.885,-0.0045,-0.0626,0.0558,0.0546,1.39
C=CCNC(=O)[C@@H]1[C@H]2C(=O)O[C@H](c3ccccc3)[C@H](c3ccccc3)N2[C@H](c2ccc(OCCO)cc2)[C@@]12C(=O)N(C(=O)OCCOC)c1ccc(C#CCCO)cc12,1.33,-0.459,0.909,0.88,-0.381,0.0229,-0.0769,-0.519,0.262,1.35
C=CCNC(=O)[C@@H]1[C@H]2C(=O)O[C@H](c3ccccc3)[C@H](c3ccccc3)N2[C@H](c2ccc(O)cc2)[C@@]12C(=O)Nc1ccc(C#CCC(C(=O)OC)C(=O)OC)cc12,1.31,-2.11,-0.0742,-0.0406,0.0221,-0.147,-0.2,0.187,0.411,0.388
C=C(/C(=C/C[C@H](OC(=O)c1ccncc1)c1cccc(OCCO)c1)c1cnc2ccccc2c1)C(C)C,0.589,-4.47,0.67,0.127,-0.412,-0.0236,-0.0011,0.0215,2.85,3.56
CC(C)N1CC=CC23O[C@@H]4/C=C\CCCOC(=O)C4[C@H]2C(=O)N(CCCCCCO)[C@@H]3C1=O (stereo not given in full),0.509,-0.276,-1.46,-0.954,-0.488,-0.0643,-0.346,0.345,0.881,-1.5
O=C1C2C=CC(C(O)c3cccc(O)c3)N(Nc3ccccc3)C2C(=O)N1c1ccccc1 (stereo not given),0.752,-0.424,-0.0995,0.46,0.16,0.0077,0.398,0.496,0.539,0.546
COCCOC(=O)N1C(=O)[C@@]2(c3cc(C#CCCO)ccc31)[C@H](c1ccccc1OCCO)N1[C@H](c3ccccc3)[C@H](c3ccccc3)OC(=O)[C@H]1[C@@H]2C(=O)N1CCCCCCC1,1.4,-2.25,0.994,2.58,1.09,0.495,1.94,2.8,3.04,2.2
O=C1C2C=CC(C(O)c3ccc4c(c3)OCO4)N(Nc3ccccc3)C2C(=O)N1c1ccccc1 (stereo not given),1.36,-0.631,-0.127,1.36,0.174,-0.0286,-0.0904,1.69,0.722,1.05
NC(=O)[C@H]1[C@@H]2C(=O)O[C@@H](c3ccccc3)[C@@H](c3ccccc3)N2[C@@H](c2ccc(O)cc2)[C@]12C(=O)Nc1ccc(C#CC3=CCCCC3)cc12,1.42,-1.49,-0.443,0.0791,-0.413,-0.0792,-0.279,-0.185,0.731,1.02
CCCCCCCCCCC(O)C1C=CC2C(=O)N(C)C(=O)C2N1Nc1cc(OC)c(OC)c(OC)c1 (stereo not given),-0.298,-2.01,-1.11,1.82,1.39,-0.0529,-0.0398,0.837,-0.232,0.229
CC(=O)NCCCC[C@@H]1NC(=O)[C@H]2C[C@@H](C(=O)NCCCCCNC(=O)CS)[C@@H](c3cccc(OCCO)c3)N2C1=O,0.0676,0.217,0.0794,0.232,0.202,-0.157,-0.147,-0.158,0.868,0.389
CCCCC(=C=CC[C@H](O)c1ccc(OCCO)cc1)C[C@H](O)COCc1ccccc1,0.383,-1.77,-0.233,-0.567,-0.377,-0.0685,0.14,-0.0168,0.941,0.134
CCOC(=O)C1=C[C@@H](c2ccccc2)N(S(=O)(=O)c2ccc(C)cc2)[C@H]1c1ccccc1,0.0627,0.235,-0.063,0.997,0.209,-0.124,-0.138,1.13,-0.109,0.291
COc1ccc(C(O)C2C=CC3C(=O)N(c4ccccc4)C(=O)C3N2Nc2ccc(C(C)C)cc2)c2ccccc12 (stereo not given),1.39,-0.716,-0.146,1.17,0.922,0.0068,0.232,-0.229,0.865,2.55
COCCOC(=O)N1C(=O)[C@@]2(c3cc(C#CCC(C(=O)OC)C(=O)OC)ccc31)[C@H](c1ccc(OCCO)cc1)N1[C@H](c3ccccc3)[C@H](c3ccccc3)OC(=O)[C@H]1[C@@H]2C(=O)Nc1nc2ccccc2s1,1.16,-2.06,0.423,1.05,-0.0309,-0.0202,-0.0793,-0.114,0.743,1.06
CCc1cccc(NC(=O)O[C@H]2[C@H](OC(=O)Nc3ccccc3)[C@H](OC(=O)Nc3ccccc3)[C@@H](OC)O[C@@H]2CO)c1,1.44,-3.86,0.0274,1.26,-0.101,-0.0006,0.23,1.11,1.03,0.0456
CC(C)(C)OC(=O)CC[C@]12N=C(c3ccc(OCCCO)cc3)O[C@H]1c1ccccc1N(Cc1ccccc1)C2=O,0.552,-2.09,0.27,0.42,0.348,-0.0765,-0.0969,0.963,1.36,1.28
CCOC(=O)C1=CC[C@@H](c2ccccc2)N(S(=O)(=O)c2ccc(C)cc2)[C@H]1C=Cc1ccccc1,0.261,-1.83,-0.481,0.401,-0.401,0.127,-0.13,-0.5,0.381,0.621
COCCOC(=O)N1C(=O)[C@@]2(c3ccccc31)[C@H](c1ccccc1OCCO)N1[C@H](c3ccccc3)[C@H](c3ccccc3)OC(=O)[C@H]1[C@@H]2C(N)=O,1.19,-2.76,0.574,1.93,0.208,0.0317,0.0121,0.389,1.29,1.14
COc1ccc([Si](C)(C)[C@@H]2[C@@H](CCn3cc([C@H](O)c4ccccc4)nn3)O[C@]3(C(=O)N(Cc4cccc(N5C(=O)c6cccc7cccc5c67)c4)c4ccccc43)[C@H]2C)cc1,1.04,-2.89,-1.54,0.114,0.364,-0.232,-0.221,0.262,-0.364,0.0544
